ELG1 repair inh = blocks ELG1-dependent DNA repair in HEK293T cells; Potency, µM (doses to about 46.1 µM), for inactives: at the top dose activity change, negative = inhibition, usual class: inhibitors; actives 2.3% (n = 330,000); HEK293T ELG1-luciferase reporter, luminescence, 16 h; DNA damage induced by 5-fluorouridine; also: potency is read from the fitted curve at half-maximal effect; nearly all actives have a fitted effect of over 55% in size
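Overnight (16 hr) co-exposure of 2,000 cells/well to 5-fluorouridine and compound at 37 °C preceded detection. Luciferase was quantified via ONE-Glo luminescence; loss of signal denotes inhibition.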
HT1080-NT tox = kills 2HG-producing HT-1080-NT fibrosarcoma cells. Potency, µM (doses to about 46.1 µM), inactives show top-dose activity, negative = less viability, most hits filed as cytotoxic. HT-1080-NT fibrosarcoma viability, CellTiter-Glo ATP luminescence, 48 h. actives 1.6% (n = 360,000). AID 686970;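 also: NT is the 2HG producing partner of a matched IDH1 knockdown line; potency is read from the fitted curve at half-maximal effect; 0% = DMSO-treated cells and -100% = media-only wells without cells; nearly all actives have a fitted effect of over 55% in size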
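HT-1080-NT fibrosarcoma cells (2HG-overproducing), 750 cells/well in RPMI with 5% FBS, dosed after 2 h and incubated 48 h at 37C. CellTiter-Glo luminescence normalized to DMSO and no-cell wells; concentration-response curves fitted and classed.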
HT1080 IDH1KD tx = toxicity to HT-1080 IDH1 knockdown cells (counter line) | Potency, µM (doses to about 46.1 µM), inactives show at the highest dose activity, negative = toxicity, usual class: cytotoxic | HT-1080 IDH1 knockdown viability, ATP luminescence, 48 h | AID 686971 | actives 2% (n = 360,000);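 also: potency is read from the fitted curve at half-maximal effect; 0% = DMSO wells and -100% = cell-free medium wells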
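Luminescent ATP read-out (CellTiter-Glo, 10 min at room temperature) after 48 h compound exposure at 37 °C gave viability of IDH1-knockdown HT-1080 cells. Activity was normalised to DMSO and cell-free wells, then fitted as concentration-response curves.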
TDP1 cell CPT = growth inhibition of DT40 Tdp1-/-;hTDP1 cells with camptothecin (screen for TDP1 inhibitors); chicken DT40 Tdp1-/-;hTDP1 cells + 20 nM CPT, ATP luminescence, 48 h; Potency, µM (doses to about 46.2 µM), for the others: at the highest dose activity change, negative = growth inhibition, usual class: inhibitors; actives 12% (n = 420,000); also: potency is read from the fitted curve at half-maximal effect; nearly all actives have a fitted effect of over 55% in size
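Chicken DT40 Tdp1-/- cells stably complemented with human TDP1 were seeded at 400 cells/well in medium containing 20 nM camptothecin, exposed to pin-transferred compounds, and grown at 37 °C for at least 48 hr. Viability was read as ATP luminescence.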
IL-1B inflam inh = inhibitors of inflammasome signaling (IL-1 beta secretion) | THP-1 LPS/ATP IL-1B secretion, AlphaLISA, 16 h; stronger effect = lower value | activity change, % at 57.5 µM | actives 4.7% (n = 360,000); in the data active = activity change below about -50%; inconclusive = mostly about -30% to -49%
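Secreted IL-1B measured by AlphaLISA bead assay after 16 h compound exposure of THP-1 cells; compounds (final up to 57.5 uM) added 1 h before LPS (250 ng/mL) and ATP (1.25 mM) stimulation; lower signal means less secretion.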
DT40 TDP1 no CPT = qHTS for Inhibitors of human tyrosyl-DNA phosphodiesterase 1 (TDP1): qHTS in cells in absence of CPT. DT40 Tdp1-/- hTDP1 cells, no CPT, ATP luminescence, 48 h. AID 686978, 2013. actives 15% (n = 420,000). Potency, µM (series often up to 46.2 µM), without a hit: at the top dose activity change, negative = growth inhibition, usual class: inhibitors; also: potency is read from the fitted curve at half-maximal effect; nearly all actives have a fitted effect of over 55% in size
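Growth kinetics read by CellTiter-Glo luminescence after ≥48 hr at 37 °C. Cells: DT40 Tdp1-/- stably carrying human TDP1, 400 per well, compound exposure in the absence of CPT (DMSO vehicle).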
Starred values were filed as active, the others as inactive; u = inconclusive; x = no result shown; [ ] = another dose, or the depositor's remark. Compounds with a hit are over-represented: about 19% of the library has one in this group of screens. Unless noted, calls follow the shape of the dose curve; as a rule, active = well fitted curve in the direction sought with a large enough effect; inconclusive = small, poorly fitted or top-dose-only effect, or another doubt; inactive = no such curve, though single readings can be large; an effect the other way counts as inactive or inconclusive. Unless noted, % is scaled to controls: 0 for no effect and ±100 for the full control effect.

SMILES	ELG1 repair inh	HT1080-NT tox	HT1080 IDH1KD tx	TDP1 cell CPT	IL-1B inflam inh	DT40 TDP1 no CPT
O=[N+]([O-])c1oc2ccc3ccccc3c2c1CCO	x	u	u	0.41µM*	32	0.52µM*
CC1CN1P(=O)(Oc1ccc2ccccc2c1)N1CC1C (centres undefined)	x	8%	8%	u	6	u
COC(=O)[C@@]12CCCCN1[C@H](c1ccc(-c3ccc(Cl)c(Cl)c3)c(OC)c1)[C@H]1C(=O)N(C)C(=O)[C@H]12	-28%	16%	13%	18µM*	2	16µM*
C[C@H](NC(=O)[C@@H](N)Cc1ccc(O)cc1)C(=O)N[C@@H](Cc1ccccc1)C(=O)N[C@@H](Cc1ccccc1)C(N)=O	x	x	x	-2%[4.12 µM]	x	-6%[4.12 µM]
COc1ccc(OCC(=O)N2CCCC(N3CCN(c4ccccc4C)CC3)C2)cc1 (centres undefined)	u	-4%	-4%	16µM*	-16	21µM*
Cc1ccc(N=Cc2c(O)n(-c3ccc(C)cc3)c(=O)[nH]c2=O)cc1	x	-1%	-7%	1%	9	-19%
COC(=O)C1=C(c2ccccc2OCc2ccccc2)C[C@@H]2CC[C@H]1N2C(=O)NCc1ccc(Br)cc1	-25%	-4%	-2%	u	u	u
CC(Cc1ccc(OCC(=O)O)cc1)NCC(O)c1cccc(Cl)c1 (centres undefined)	x	x	x	-4%	x	-12%
Cc1c2cnn(CC(=O)N3CCC4(CC3)OCCO4)c(=O)c2c(C)n1Cc1ccc(F)cc1	u	2%	-3%	-22%	-2	u
Cc1cccc(NC(=O)c2ccc(F)c(S(=O)(=O)N3CCN(c4ccc(F)cc4)CC3)c2)c1	x	x	x	u	x	16µM*
CC1=Nc2ccccc2/C1=C/c1c(O)n(C)c(=O)[nH]c1=O	-20%	-4%	3%	u	-103*	u
C=C(C)CC1(CC)C(=O)NC(=S)NC1=O	x	15%	15%	8%	-9	u
CC/C(=C\C=C\[C@@H]1C=C[C@@H]2CCC[C@H]2[C@@H]1C(=O)c1ccc[nH]1)[C@@H]1O[C@@H]([C@@H](C)C(=O)O)CC[C@@H]1C	-15%	10µM*	8.2µM*	7.3µM*	0	5.8µM*
CN(C(=O)CNC(=O)OCc1ccccc1)c1ccc(Br)cc1C(=O)c1ccccc1Cl	-19%	u	u	3.3µM*	-9	2.3µM*
O=C(COc1ccc(Br)cc1)N1CCN(Cc2ccc3c(c2)OCO3)CC1	-14%	0%	-14%	u	-60*	-13%
O=C(COc1ccc(Cl)cc1)N1CCN(C/C=C/c2ccccc2)CC1	-13%	7%	-3%	u	-75*	u
CCCCn1c(=O)c(C=Nc2cc([N+](=O)[O-])ccc2OC)c(O)n(CCCCl)c1=O	21µM*	-5%	-9%	-22%	-2	-29%
COc1cc2c(c(OC)c1OC)-c1ccc(O)cc1[C@@H](NC(C)=O)CC2	u	0.033µM*	0.016µM*	0.23µM*	50	0.16µM*
COc1ccccc1CN1CC[C@@]2(CCCN(C(=O)Oc3ccccc3)C2)C1	x	x	x	-20%	x	u
CCOP(=O)(OCC)/C(C#N)=C/c1ccc(Br)cc1	1%	-9%	-4%	-5%	21	-24%
CN(C)CCN(C)CCc1ccc(Cl)c(Cl)c1	x	x	x	16µM*	x	21µM*
Cc1nc2ccc(Cl)cc2c(=O)n1-c1ccccc1Cl	-23%	-15%	-25%	-26%	-11	-85%
CC(=O)C1CCC2C3CCC4CC(O)CCC4(C)C3CCC12C#N (centres undefined)	x	-1%	6%	u	-24	u
CC(C)OP(=O)(OC(C)C)C(Nc1ccc([N+](=O)[O-])cc1)c1cccc([N+](=O)[O-])c1 (centres undefined)	16%	-17%	u	u	-6	18µM*
O=C(O)c1nn(Cc2ccc(Cl)c(Cl)c2)c2ccccc12	x	x	x	4%	x	-3%
SMILES	ELG1 repair inh	HT1080-NT tox	HT1080 IDH1KD tx	TDP1 cell CPT	IL-1B inflam inh	DT40 TDP1 no CPT
CCOc1ccc(CNCCc2ccc3c(c2)OCO3)cc1	19%	-27%	-20%	1%	-19	u
CCCCCCCCCc1ccc(OCCOCCO)cc1	x	x	x	3µM*	x	3µM*
Cc1nn(Cc2ccccc2)c(C)c1C(=O)NCc1ccccc1F	-7%	15%	15%	-3%	-23	-20%
CC(C)c1ccc(OCC(=O)N2CCN(CCc3ccncc3)CC2)cc1	x	x	x	-5%	x	-23%
COC(=O)C1=C(c2ccc(F)cc2F)C[C@@H]2CC[C@H]1N2C(=O)N1CCOCC1	14%	-4%	0%	u	11	u
COc1ccc(OC(=O)N(C)C[C@H]2OCc3cnnn3CCCC(=O)N([C@H](C)CO)C[C@@H]2C)cc1	x	2%	5%	4%	12	-5%
CCOC(=O)C(O)(c1ccc(NC(=O)NC)cc1)C(F)(F)F (centres undefined)	u	14%	18%	-10%	14	-6%
O=C(Nc1ccc(OC(F)(F)F)cc1)Oc1ccccc1N1CCCCC1	1%	9%	1%	u	-7	u
CCOc1ccc(NC(=O)CSc2oc(-c3ccccc3)nc2S(=O)(=O)c2ccc(Cl)cc2)cc1	x	x	x	7.3µM*	x	21µM*
Nc1c(C(=O)NCCc2ccccc2)c2nc3ccccc3nc2n1CCN1CCOCC1	u	18µM*	u	21µM*	-86*	16µM*
CCOc1cc(CN2CCN(C(=O)Cc3ccccc3)CC2)ccc1OC	u	1%	-5%	-25%	0	u
O=[N+]([O-])c1ccc(N2CCCC(C(F)(F)F)C2)c2ccncc12 (centres undefined)	-26%	u	u	13µM*	18	9.2µM*
O=C(N[C@@H]1N=C(c2ccccc2F)c2cccc3c2N(CC3)C1=O)c1cc2ccccc2[nH]1	x	x	x	-15%	x	u
CCC1(CC)C(=O)NC(=O)N(C)C1=O	x	x	x	12%	x	-13%
CCCCCCCCN1C(=O)[C@H](CC(=O)NCCc2ccccc2OC)C[C@@]2(C(=O)OC)CCCCC=C12	x	u	u	u	-70*	u
COC[C@H]1OC(=O)c2coc3c2[C@@]1(C)C1=C(C3=O)C2CCC(=O)[C@@]2(C)C[C@H]1OC(C)=O (some centres undefined)	x	u	u	1µM*	x	0.63µM*
CCCCn1c(N)c(C(=O)NCCN2CCOCC2)c2nc3ccccc3nc21	5.8µM*	u	u	15µM*	-54*	23µM*
CCC(C)OC(=O)c1c(N)n(Cc2cccs2)c2nc3ccccc3nc12 (centres undefined)	u	-16%	u	u	u	u
